According to PubChem BioAssay (NCI):
The panel holds about 83,000 compounds, 20% with a hit somewhere; the sample as a whole holds those more often.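 Percent growth is the endpoint: 0 to 100 indicates growth inhibition (40 means 60% inhibition), 0 means no net growth, and negative values indicate cell death.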 Calls of active or inactive are those of the source. The calls were made as follows: active = growth percent below 10; inactive = the rest.

System: HL-60(TB) leukemia
Experiment: NCI-60 one-dose screen, 48 h (100 = growth as untreated, 0 = no growth, -100 = all killed)
Conditions: 10 µM unless noted

| SMILES | growth |
| --- | --- |
| O=C(O)c1cccc(CN2CCN(c3cc4c(cc3F)c(=O)c(C(=O)O)cn4C3CC3)CC2)c1O | 99.4% (inactive) |
| N#Cc1c(-c2ccc(F)cc2)nc(N/N=C/c2cccc(O)c2)nc1N1CCOCC1 | 47.2% (inactive) |
| FC(F)(F)c1ccc2nc(-c3nc(-c4ccccc4)n4ccccc34)[nH]c2c1 | 108% (inactive) |
| O=C(NNc1nc2cc(F)ccc2n2c(CN3CCOCC3)ccc12)c1ccccc1 | -1.51% (active) |
| CC(=O)OCC(OC(C)=O)C(OC(C)=O)C(OC(C)=O)C(OC(C)=O)C(/C=N/Nc1ccccc1)=N/Nc1ccccc1 (stereo not given) | 59.4% (inactive) |
| Clc1ccc2nn3c4ccccc4c(OCCN4CCOCC4)nc3c2c1 | 81.9% (inactive) |
| COc1cc2nc(-c3cccc4cccnc34)nc(NC3CCN(Cc4ccccc4)CC3)c2cc1OC | -63.4% (active) |
| C#C[C@]1(O)CC[C@H]2[C@@H]3CC=C4c5sc(N=C(N)N)nc5CC[C@]4(C)[C@H]3CC[C@@]21C | -44.8% (active) |
| C=CCC(=O)N[C@H](/C=C/C(=O)O)Cc1ccc(-c2cc(Cl)cc(Cl)c2)cc1 | 101% (inactive) |
| Nc1c(C(=O)Nc2cccc(Cl)c2)sc2nc3c(cc12)C(O)CCC3 (stereo not given) | 2.96% (active) |
| COc1ccc(-c2cc(Cc3cccs3)c(=O)n(Cn3cncn3)n2)cc1 | 107% (inactive) |
| CCCCCC(=O)OCc1ccc(Cl)c(Cl)c1 | 97.2% (inactive) |
| COc1cc(-c2cc(C(=O)Nc3nc4ccccc4s3)nc3cc(-c4ccccc4)nn23)cc(OC)c1OC | 48.3% (inactive) |
| COc1cc(-c2ncn(/C=C\c3nnco3)n2)cc(C(F)(F)F)c1 | 11.2% (inactive) |
| C=C1C(=O)O[C@H]2[C@H]1CC/C(COC(=O)NCc1cccc(OC)c1)=C\CC[C@@]1(C)O[C@@H]21 | -38.6% (active) |
| CCCCOc1ccc(/C=N/Nc2cc(C)nc3ccc(Br)cc23)cc1 | 1.52% (active) |
| COc1ccc(-c2cc(-c3c(C)oc4cc5occc5c(OC)c4c3=O)nc(N)c2C#N)cc1OC | 57.9% (inactive) |
| Cc1ccc2c(c1)O/C(=C\c1ccc([N+](=O)[O-])o1)C2=O | 17.2% (inactive) |
| O=S(=O)(NCCNc1cc(-c2cn(-c3ccccc3)nc2-c2ccccc2)ccn1)c1cccc2ccccc12 | 36.4% (inactive) |
| O=C(c1ccccc1)c1c(/C=C/c2ccc(Cl)cc2)nc2ccccc2c1/C=C/c1cccs1 | 102% (inactive) |

| SMILES | growth |
| --- | --- |
| NCCCN | 98.8% (inactive) |
| Oc1ccccc1-c1nc2c3ccccc3c3ccccc3c2o1 | 88% (inactive) |
| C=C1C[C@@]2(C)C(CC[C@]3(C)C2CC=C2C4CC(C)(C)C[C@@H](OC(=O)/C(C)=C\C)[C@]4(C(=O)O)CC[C@]23C)C(C)(C)C1=O (stereo not given in full) | -32.4% (active) |
| COc1ccc2c(c1)sc1nc(-c3ccccc3)c(-c3ccsc3)n12 | 14.2% (inactive) |
| O=S(=O)(NCCCNc1cc(-c2cn(-c3ccccc3)nc2-c2ccccc2)ccn1)c1ccc(C(F)(F)F)cc1 | 39.1% (inactive) |
| CC([C@H]1CCC2C3CCC4C(=O)C(NC=O)=CC[C@]4(C)C3CC[C@@]21C)N(C)C (stereo not given in full) | 1.54% (active) |
| Cc1onc2c(-c3ccccc3)n[nH]c(=O)c12 | 90.2% (inactive) |
| COc1ccc(Cn2cc3c(c2-c2cc(OC)c(OC)c(OC)c2)CCc2c(CO)noc2-3)cc1 | -36.2% (active) |
| COc1cccc(/C=C/C(=O)c2cc3c(N)c(C(=O)Nc4ccccc4C)sc3nc2C)c1 | 26.3% (inactive) |
| CCCCCc1ccc(C)cc1OC(=O)CCl | 114% (inactive) |
| Cn1c(/C(C#N)=C/c2ccc3ccccc3c2)cc2ccccc21 | -6.93% (active) |
| Cc1ccc(S(=O)(=O)NCC[C@@H]2C[C@H]2c2cc3ccccc3s2)cc1 | 112% (inactive) |
| COc1ccc(C(=S)N2CCN(c3cccc(C)c3)CC2)cc1OC | 57.3% (inactive) |
| Nc1n[nH]c2cc(F)c([C@@H]3Nc4c(F)cc5[nH]ncc5c4[C@H]4C5CCC(C5)[C@@H]34)cc12 (stereo not given in full) | -30.1% (active) |
| CCOc1cccc(-c2nc(N)nc(Nc3ccccc3SSc3ccccc3Nc3nc(N)nc(-c4cccc(OCC)c4)n3)n2)c1 | 8.5% (active) |
| C=CCSc1nnc(COc2ccc3c(C)c(Cc4ccccc4)c(=O)oc3c2C)o1 | 96.1% (inactive) |
| CCCC(=O)OCC(COC(=O)CCC)OC(=O)CCC | 100% (inactive) |
| CCCCCc1cc[n+](CC(=O)c2ccc(Cl)cc2)cc1 | 94% (inactive) |
| COc1ccc2[nH]c(O)c(/C=c3/cc4c(c(-c5cc(OC)c(OC)c(OC)c5)n3)=Nc3ccccc3-4)c2c1 | 58.8% (inactive) |
| COC(=O)[C@H](Cc1cn(C)cn1)NC(=O)[C@H](Cc1ccccc1)NC(=O)Nc1cc(C(F)(F)F)cc(C(F)(F)F)c1 | -67.9% [100 µM] (active) |
